The text below walks through data of PubChem BioAssay (NCI).

Experiment in all cases: NCI-60 one-dose screen, 48 h (100 = growth as untreated, 0 = no growth, -100 = all killed)
Holding throughout (details): 10 µM unless noted

Assay [1] has as its system SR leukemia.
For assay [2], the system named is OVCAR-8 ovarian.
In assay [3] the test system is OVCAR-5 ovarian.
Assay [4] has as its system OVCAR-4 ovarian.
Assay [5] relates to IGROV1 ovarian.
Assay [6] relates to HS 578T breast.
Assay [7] concerns NCI/ADR-RES ovarian.
In assay [8] the test system is T-47D breast.
Assay [9] relates to BT-549 breast.
For assay [10], the system named is MDA-MB-435 melanoma.
Assay [11] concerns SW-620 colon.
Assay [12] concerns MCF7 breast.
Assay [13] has as its system HCT-116 colon.
In assay [14] the test system is HCC-2998 colon.
Assay [15] has as its system KM12 colon.
Assay [16] concerns OVCAR-3 ovarian.
Assay [17] has as its system SK-OV-3 ovarian.

About 83,000 compounds went through this panel and 20% of them were active in at least one assay; those are over-represented in the sample as a whole.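 Cells were grown in 96-well plates and exposed to the test compound at a single concentration for 48 hours; results are reported as percent growth, with values below 10 considered active.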 Unmarked numbers belong to inactive results. Activity calls are given as the source filed them.

As for `O=C(NCCOCCOCCNc1cccc2c1C(=O)N(C1CCCNC1=O)C2=O)c1cc2c(o1)C(=O)c1ccccc1C2=O` (centres undefined), the growth was 13.3% in assay [1]; 3.33% (active) in [2]; -84.5% (active) in assay [3]; -98.1% (active) in [4]; -15.4% (active) in assay [5]; -22.2% (active) in [6]. For the same compound, the growth is 48.6% in assay [7]; 14.9% in assay [8]; -94.7% (active) in [9]; -94.1% (active) in assay [10]; -6.93% (active) in assay [11]; -63.3% (active) in assay [12]. The growth in assay [13] is 0.0602% (active); in assay [14], -56.2% (active); in assay [15], -14.2% (active).
Take `Cc1[nH]c(-c2nc3ccccc3[nH]2)c(C)c1C(=O)NNc1ccc(Cl)cc1`: the growth is 88.6% in assay [1]; 90.2% in assay [2]; 101% in assay [3]; 88.2% in assay [4]; 88% in [5]; 98.4% in assay [16]. Further, the growth was 92.7% in assay [6]; 96.3% in assay [7]; 85.1% in assay [8]; 105% in [9]; 97.8% in assay [10]; 99.6% in assay [11]. Besides, the growth was 87.6% in assay [12], 94% in assay [13], 108% in assay [14] and 95.5% in [15].
As for `O=[N+]([O-])c1ccc(-c2cc3c(Nc4ccc(OCc5cccc(Cl)c5)c(Cl)c4)ncnc3s2)cc1`, the growth is 48.9% in [1]; 53.4% in assay [2]; 88.2% in [3]; 58.5% in assay [17]; 76.8% in [5]; 26.7% in assay [16]. Further, the growth in [8] was 58.9%; in assay [9] it was 86.2%; in assay [10] it was 74.3%; in assay [11], 48.7%; in assay [12], 44.1%; in [13], 52%. Moreover, the growth in assay [14] is 102%; in assay [15] it was 74%.
For the compound `O=C1Nc2ccccc2/C1=N/N=C/c1ccsc1`, the growth in [1] is 88.6%; in assay [2] it was 102%; in assay [3], 115%; in assay [4], 90.4%; in assay [5], 101%; in [6] it was 94.4%. Further, the growth in assay [7] was 110%; in [8], 87%; in [9], 112%; in assay [10], 105%; in assay [11] it was 97.8%; in [12], 49.5%. Also, the growth in [13] was 103%; in [14], 108%; in assay [15] it was 102%.
`N=C(N)c1ccc(-c2ccc(-c3ccc(Cl)cc3Cl)o2)cc1`: the growth is 2.97% (active) in [1]; -23.5% (active) in assay [2]; 16% in assay [3]; -38.1% (active) in assay [4]; -76.6% (active) in assay [5]; -40.2% (active) in [16]. In addition, the growth in assay [6] is 29.7%; in [7], -46.8% (active); in [8], 57.6%; in assay [9], 94.7%; in assay [10] it was -63.6% (active); in assay [11] it was -67.3% (active). The growth in assay [12] was -73.7% (active); in assay [13], -68.8% (active); in assay [14] it was -93.2% (active); in assay [15], -77.7% (active).
As for `Cl.Fc1c[c-]c(-c2ccccn2)c(F)c1.[Pt].c1ccc(P(c2ccccc2)C([PH+](c2ccccc2)c2ccccc2)[PH+](c2ccccc2)c2ccccc2)cc1`, the growth in [1] is 23.3%; in assay [2], 16.3%; in [3], 22%; in [4], 17.2%; in assay [5] it was 19.1%; in [16], 11%. The growth in assay [6] was 12%; in [7], 84.2%; in assay [8] it was 27.7%; in [9] it was 26.6%; in [10], 12.9%; in [11], 14.7%. Also, the growth is 4.74% (active) in assay [12], 8.7% (active) in assay [13], 24.6% in [14] and 11.4% in assay [15].
Turning to `CCn1c(Sc2nnc(NC(=O)CSC(=S)N3CCCCC3)s2)nc2c1c(=O)n(C)c(=O)n2C`, the growth was 44.8% in [1]; 92.8% in [2]; 93.6% in assay [3]; 84% in assay [4]; 78.5% in [5]; 56.5% in assay [16]. The growth was 91.4% in assay [6]; 42.2% in assay [7]; 86.9% in assay [8]; 79.7% in assay [9]; 6.74% (active) in assay [10]; 61.8% in [11]. The growth in assay [12] is 91.9%; in assay [13], 87.7%; in [14] it was 81.9%; in assay [15], 64.2%.
For the compound `Cc1cc(-c2noc(C(F)(F)F)n2)ccc1N1CCN(c2cc(C(=O)N(C)C)no2)CC1`, the growth in [1] was 52.9%; in assay [2], 68.1%; in assay [3], 102%; in assay [4] it was 64.9%; in assay [5], 92.1%; in [16], 83.9%. The growth in assay [6] is 89.1%; in [7], 69.5%; in assay [8], 46.6%; in [9] it was 66.6%; in assay [10], 71%; in [11] it was 84.7%. Besides, the growth in assay [12] is 55.5%; in assay [13], 45.7%; in [14], 80.8%; in assay [15], 85.2%.
With `O=C(NCCOCCOCCOCCNC(=O)c1cc2c(o1)C(=O)c1ccccc1C2=O)NC12CC3CC(CC(C3)C1)C2`, the growth in assay [1] is 14.8%; in assay [2] it was 1.25% (active); in assay [3] it was -69.9% (active); in assay [4], -72.8% (active); in assay [5] it was 6.23% (active); in assay [16], -32% (active). The growth was -30.3% (active) in [6]; 8.9% (active) in assay [7]; 9.45% (active) in [8]; -84.9% (active) in assay [9]; -95.9% (active) in assay [10]; -8.88% (active) in assay [11]. Also, the growth was -63.3% (active) in [12], 3.1% (active) in [13], -67.6% (active) in assay [14] and -1.07% (active) in assay [15].
For the compound `CN1C(=O)CCC(N2C(=O)c3cccc(NCCOCCOCCNC(=O)c4cc5c(o4)C(=O)c4ccccc4C5=O)c3C2=O)C1=O` (centres undefined), the growth is 7.99% (active) in assay [1]; 2.72% (active) in assay [2]; -85.5% (active) in assay [3]; -20.1% (active) in assay [5]; -44.7% (active) in assay [16]; 45.1% in [7]. Besides, the growth was 11.1% in [8]; -95.4% (active) in assay [9]; -94.6% (active) in assay [10]; -3.3% (active) in assay [11]; -65% (active) in assay [12]; -21.9% (active) in [13]. The growth in assay [14] is -62.2% (active); in assay [15] it was -11.8% (active).
For `N#C/C=C(\c1ccc([N+](=O)[O-])cc1)n1nnc2cc(Cl)c(Cl)cc21`, the growth in [1] is 13%; in assay [2], 15.7%; in assay [3], 10.1%; in assay [5], -43% (active); in [16], -48% (active); in assay [6], 27.8%. The growth in assay [7] is -4.34% (active); in [8] it was 28.5%; in assay [9] it was 33.7%; in assay [10], 7.64% (active); in assay [11], -34.8% (active); in assay [12] it was 1.7% (active). In addition, the figures for the growth in [13], in [14] and in assay [15] were -52.7% (active), 19.9% and -81.1% (active), respectively.
For `COc1ccc(/C=C2\COc3ccc(O)cc3C2=O)c(OC)c1`, the growth in assay [1] was 19.5%; in [2] it was 63.3%; in assay [3], 94.3%; in [17], 58%; in [5], 67.3%; in [16], 27%. The growth in assay [6] is 66%; in assay [7] it was 33%; in [8], 56.4%; in [9], 57.8%; in assay [10], -30% (active); in assay [11] it was 54.9%. The growth in assay [12] is 54.7%; in assay [13], 61.9%; in assay [14], 89.2%; in [15], 24.8%.
As to `O=C1Nc2ccc(Cl)cc2/C1=N/N=C/c1c[nH]c2ccccc12`, the growth is 75.2% in [1]; 76% in assay [2]; 89.8% in assay [3]; 67.8% in assay [4]; 42.7% in [5]; 76.5% in [16]. For the same compound, the growth is 22% in [6]; 98.1% in assay [7]; 73.4% in [8]; 93.5% in [9]; 87% in assay [10]; 79.2% in assay [11]. The growth in [12] was 71.1%; in assay [13], 75.6%; in [14], 101%; in [15], 68.1%.
Regarding `O=C(NCCN1CCC(O)CC1)c1cc2c(o1)C(=O)c1ccccc1C2=O`, the growth is 13.4% in [1]; -48.8% (active) in assay [2]; -84.7% (active) in assay [3]; -94.1% (active) in assay [4]; -83.8% (active) in assay [5]; -75.1% (active) in assay [16]. In addition, the growth in [6] was -27.4% (active); in assay [7], -26.3% (active); in assay [8] it was -44.6% (active); in [9] it was -94.4% (active); in [10] it was -91.8% (active); in [11] it was -78.3% (active). Also, the growth in assay [12] was -69.7% (active); in assay [13] it was -81.5% (active); in [14] it was -92.9% (active); in assay [15], -89.3% (active).
As to `Cl.Fc1c[c-]c(-c2ccccn2)c(F)c1.[Pt].c1ccc([PH+](c2ccccc2)c2ccccc2[PH+](c2ccccc2)c2ccccc2)cc1`, the growth in [1] was -6.47% (active); in [2], -44.5% (active); in assay [3] it was -94.3% (active); in assay [4], -97.3% (active); in assay [5], -77.9% (active); in assay [16], -96.4% (active). For the same compound, the growth in assay [6] was -50.3% (active); in assay [7] it was -35.5% (active); in [8], -80.2% (active); in assay [9], -70.2% (active); in assay [10], -93.5% (active); in assay [11], -81.6% (active). Besides, the growth is -79.3% (active) in assay [12], -68% (active) in [13], -76.6% (active) in assay [14] and -90.6% (active) in assay [15].
Turning to `Cc1ccc(/C=C(\C#N)n2nnc3cc(Cl)c(Cl)cc32)cc1`, the growth in assay [1] is 17.3%; in [2], 14.8%; in assay [3], 13.3%; in [4] it was 29.3%; in assay [5] it was 12.2%; in [16] it was -35.2% (active). For the same compound, the growth in assay [6] is 11.7%; in [7], -25.5% (active); in [8] it was 15.1%; in assay [9], 7.89% (active); in [10], -46.7% (active); in [11] it was 16.3%. The growth in assay [12] was 6.58% (active); in [13], 8.31% (active); in [14], 13.6%; in assay [15], 0.682% (active).
Consider `N=C(N)c1ccc(-c2ccc(/C=C/c3ccccc3)s2)cc1`, for which the growth in assay [1] is 1.05% (active); in assay [2], 8.3% (active); in assay [3], 13.1%; in assay [5], -62.6% (active); in [16], -25.5% (active); in assay [6], 57.4%. The growth in assay [7] is -12.5% (active); in assay [8], 37.8%; in assay [9] it was 93.9%; in assay [10], -34.9% (active); in assay [11] it was -67.1% (active); in [12], -74.2% (active). Besides, the growth was -79% (active) in assay [13], -63.7% (active) in [14] and -47.1% (active) in [15].
